Out of some 52,000 compounds screened, about 4,300 (8.3%) were called active. What follows is part of a selection rich in actives, with near analogues and random picks from the rest. Values without a mark were called inactive. No stated cut-off is given here; in the data, active means survival mostly below about 52% (no sharp cut-off); inactive means mostly above about 56%.

In the test the test system is DeltatarO mutant. Put plainly: growth inhibition of S. aureus wild type versus tarO mutant, primary screen, teichoic acid synthesis inhibitors, RN4220, OD600 (AID 463173). The conditions noted are these: OD600, 18 h, hits give low values, screened at 18.75 µg/mL (by protocol).
Consider `S=C(NC12CC3CC(CC(C3)C1)C2)N1CCOCC1`, for which the survival is 98%.

As for `CC(C)NC(=O)Cn1c(SCC(=O)N2CCc3ccccc32)nc2ccccc21`, the survival is 97%.

For `COC(=O)c1ccc(-n2nnc(-c3nc(-c4ccc5c(c4)OCO5)no3)c2C)cc1`, the survival is 82%.

Consider `COCCCNS(=O)(=O)c1cc(-c2onc(C)c2C)ccc1OC`, for which the survival is 115%.

On to `CCOC(=O)c1cc2c(=O)n3ccccc3nc2n(Cc2ccco2)c1=NC(=O)c1ccc(OCC)cc1`, for which the survival is 37% (active).

As to `CCCN(c1ccc(C(C)C)cc1)S(=O)(=O)c1ccc2c(c1)n(C)c(=O)c(=O)n2C`, the survival is 84%.

With `COc1cccc(NC(=O)c2oc3ccccc3c2NC(=O)COc2ccccc2C)c1`, the survival is 122%.

On to `Nc1ncnc2sc3c(c12)CCCC3`, for which the survival is 57%.

In the case of `O=C(CSc1nnc(-c2cccs2)o1)Nc1cccc(C(F)(F)F)c1`, the survival was 47% (active).

As for `Cc1ccc(N2CCN(C(=O)c3cc(S(=O)(=O)N4CCCCC4)c[nH]3)CC2)c(C)c1`, the survival was 102%.

On to `O=C(CN1C(=O)COc2ccc(S(=O)(=O)Nc3ccccc3)cc21)NCc1ccccc1Cl`, for which the survival is 102%.

Turning to `CC(c1ccccc1F)n1cc(C(=O)NCCCn2ccnc2)nn1` (centres undefined), the survival is 96%.

Regarding `CC(C)CNc1ncnc2onc(-c3ccc(Cl)cc3)c12`, the survival was 71%.

Regarding `O=C(CSc1nc(-c2ccccc2)cc(=O)[nH]1)Nc1ccccc1`, the survival was 77%.

Consider `CCN(C(=O)CSc1nc(-c2ccc(C(C)C)cc2)no1)c1cccc(C)c1`, for which the survival is 84%.

Turning to `CCC(C(=O)Nc1cc(C)ccc1C)n1c(=O)c(C(F)(F)F)nc2ccccc21` (centres undefined), the survival was 102%.

For `COc1cc(C(=O)Nc2cc(C)ccc2OCc2cc(=O)n3c(C)csc3n2)cc(OC)c1OC`, the survival is 58%.

On to `COc1ccc(-c2nsc(NC(=O)C(C)Oc3ccc(Cl)c(C)c3)n2)cc1` (centres undefined), for which the survival was 45% (active).

Regarding `Cc1ccccc1C(=O)Nc1cccc(OCc2cc(=O)n3cccc(C)c3n2)c1`, the survival was 77%.

`COc1ccc(NC(=O)C2CCN(C3=NS(=O)(=O)C(c4ccc(C)c(C)c4)=C3C)CC2)c(OC)c1`: the survival is 91%.

Turning to `CCn1c(CNC(=O)C23CC4CC(CC(C4)C2)C3)nnc1SCC(=O)Nc1ccccc1`, the survival is 66%.

On to `COc1ccc(C(=O)NCc2ccc3c(c2)CCN3C(=O)c2cccc(C)c2)cc1OC`, for which the survival is 119%.

Turning to `Cc1ccc(CNC(=O)CN(c2cc(C)cc(C)c2)S(=O)(=O)c2c(C)[nH]c(=O)[nH]c2=O)cc1`, the survival was 91%.

As to `Cc1ccc(Nc2ncnc3onc(C)c23)cc1Cl`, the survival was 67%.

Regarding `O=c1c2oc3ccccc3c2n(Cc2cccc(C(F)(F)F)c2)c(=O)n1Cc1ccc2c(c1)OCO2`, the survival is 108%.

In the case of `Cc1ccc(NC(=O)Cn2c(=O)n(CCc3ccccc3)c(=O)c3c4c(sc32)CCCC4)c(C)c1`, the survival was 92%.

For the compound `CC(C)CCNC(=O)c1cnc2sc(N3CCCCCC3)nn2c1=O`, the survival is 78%.

Turning to `Cc1nn(C)c(C)c1CCNC(=O)Nc1ccccc1C(F)(F)F`, the survival was 6% (active).

In the case of `COc1c(C)cccc1C(=O)Nc1ccc(-c2nc3ccccc3s2)c(Cl)c1`, the survival is 68%.

With `Clc1cccc(-n2cc(-c3ccccc3)c3c(NC4CCCC4)ncnc32)c1`, the survival is 78%.

As for `CC(OC(=O)CN1C(=O)COc2ccccc21)C(=O)NCc1cccs1` (centres undefined), the survival was 100%.

Consider `COc1ccc(Br)cc1CNC(=O)CCCn1c(=O)c2cccn2c2cccnc21`, for which the survival was 106%.

Turning to `Cc1cccc(OC(=O)c2cc(-c3ccc4c(c3)OCCO4)on2)c1C`, the survival was -1% (active).

`CCOc1ccc(N2CC(NC(=O)Cc3ccccc3)CC2=O)cc1` (centres undefined): the survival was 135%.

Take `CCC(C)NC(=O)C1CCN(S(=O)(=O)c2ccc3c(ccn3CC)c2)CC1` (centres undefined): the survival was 8% (active).

Turning to `CN(C(=O)c1cc2c(=O)oc3ccccc3c2s1)c1ccc(F)cc1`, the survival was 60%.

As to `O=c1[nH]nc(-c2ccccc2)c2cc3c(=O)[nH]nc(-c4ccccc4)c3cc12`, the survival is 100%.

With `CCn1c(C(=O)NCc2ccc(OC)cc2)cc2sc(Cl)cc21`, the survival is 41% (active).

Consider `CC(NC(=O)c1ccc(NC(=O)c2nsc3ccccc23)cc1)c1ccccc1` (centres undefined), for which the survival is 84%.

With `CCOc1cccc2cc(-c3nc(-c4ccccc4C)no3)c(=O)oc12`, the survival was 76%.

As to `CCn1ccc2c(OCC(=O)Nc3ccccc3C(F)(F)F)cccc2c1=O`, the survival is 85%.

With `Cc1ccc(-n2c(SCC(=O)c3ccccc3)nc3c([nH]c4ccccc43)c2=O)cc1`, the survival was -5% (active).

Turning to `Cc1ccc(NC(=O)c2oc3ccccc3c2NC(=O)C23CC4CC(CC(C4)C2)C3)cc1`, the survival is 75%.

As to `CCOc1ccc(NS(=O)(=O)c2ccc3c(c2)CCCN3C(=O)C2CCC2)cc1`, the survival is 67%.

In the case of `Cc1cc(Nc2cccc(C(F)(F)F)c2)nc2ccc(NC(=O)c3ccc(=O)[nH]c3)cc12`, the survival is 37% (active).

On to `Cc1ccc(S(=O)(=O)c2nnn3c2nc(N2CCC(C)CC2)c2cc(Cl)ccc23)cc1C`, for which the survival is 78%.

For `Cc1nc2c(-c3ccc(F)cc3)c(C)nn2c(C)c1CCC(=O)NCc1ccc(Cl)cc1`, the survival is 96%.

`Cc1cc(NS(=O)(=O)c2ccc3nc(-c4ccccc4)[nH]c3c2)ccc1Br`: the survival was -2% (active).

Consider `COc1ccc(S(=O)(=O)C(C)(C)C)cc1`, for which the survival was 78%.

As for `CC(C)c1nc2ccc(C(=O)NCc3ccc(F)cc3)cc2o1`, the survival is 78%.

As for `CN1/C(=C\C(=O)Nc2cccnc2)c2ccccc2CC1(C)C`, the survival is 65%.

Consider `COc1ccc(Cn2c(=O)[nH]c3cc(C(=O)N4CCN(c5cccc(OC)c5)CC4)ccc3c2=O)cc1`, for which the survival was 63%.

`CCOC(=O)c1ccc(N2C(=O)c3[nH]nc(-c4ccccc4)c3C2c2ccc(C(C)C)cc2)cc1` (centres undefined): the survival is 105%.

Regarding `CCOC(=O)c1c(S(=O)(=O)N2CCC(C(=O)Nc3ccc(OCC)cc3)CC2)c(C)n(C)c1C`, the survival is 99%.

Take `Cc1ccc2c(c1)C(=O)C(=O)N2Cc1ccc(OC(C)C)cc1`: the survival is 120%.

`Cc1ccccc1-c1nnc(SCC(=O)N(C)C2CCCCC2)o1`: the survival was 67%.

For the compound `CC(NC1CCCC1)c1ccccc1` (centres undefined), the survival was 84%.

With `COC(=O)c1c(SC)nc2ccccc2c1OCc1cc(C)ccc1C`, the survival was 144%.

Consider `Cc1[nH]n(-c2ccc(Cl)cc2)c(=O)c1C(=O)c1ccccc1`, for which the survival is 40% (active).

With `Cc1cc2c(cc3c(SCc4ccccc4Cl)nnc(C)n32)o1`, the survival is 49% (active).

With `CCOc1ccc(NC(=O)c2cc3cc4ccc(C)cc4nc3o2)cc1`, the survival is 83%.

As for `CCOC(=O)C1(C)C=C(Nc2cccc(C(=O)O)c2)C(=O)N1c1ccccc1` (centres undefined), the survival was 73%.

Take `CC(Oc1ccccc1)C(=O)Nc1ccc(C(=O)OCc2cc(=O)n3ccsc3n2)cc1` (centres undefined): the survival was 87%.

On to `CCc1cccc(NC(=O)CCc2c(C)nc3c(c2C)c(=O)n(C)c(=O)n3C)c1`, for which the survival is 93%.

Turning to `Cc1ccc(-c2nn(CC(=O)NC3CCCCC3)c3c2cnc2ccc(F)cc23)cc1C`, the survival is 0% (active).

For `O=C(CCS(=O)(=O)c1cc(Br)cc2c1N(C(=O)C1CC1)CC2)N1CCN(c2ccccc2)CC1`, the survival was 91%.

Turning to `Cc1ccc(-n2ncc(C(=O)NCCCN3CCN(c4cccc(Cl)c4)CC3)c2-n2cccc2)cc1`, the survival was 75%.

On to `COc1ccc(-c2noc(-c3ccc(N4CCCCC4C)c([N+](=O)[O-])c3)n2)cc1OC` (centres undefined), for which the survival is 104%.

For `COc1ccc(N2CCN(C(=O)c3nc(-c4ccc(Cl)cc4)n4c3CCCCC4)CC2)cc1`, the survival is 81%.

For the compound `CCn1cc(C(=O)NCCc2ccccc2)c(=O)c2cc(S(=O)(=O)N3CCc4ccccc4C3)ccc21`, the survival is 67%.

As to `O=C(NCc1ccccc1F)C(=O)NCC(c1ccco1)S(=O)(=O)c1ccccc1` (centres undefined), the survival is -5% (active).

Regarding `Cc1cccc(NC(=O)N2CCc3c(sc4c3CCCC4)C2c2ccc(F)cc2)c1` (centres undefined), the survival was 37% (active).

For the compound `COc1ccc(CNC(=O)c2ccc(-c3nc(CSc4ccc(C)cc4)c(C)o3)cc2)c(OC)c1`, the survival was 6% (active).

As to `CCc1ccccc1NC(=O)c1cc(S(=O)(=O)NCCc2ccc(OC)c(OC)c2)ccc1F`, the survival was 8% (active).

For the compound `CCC(=O)Nc1cc(-c2cccc(C)c2)nn1-c1ccccc1`, the survival was 83%.

In the case of `Cc1ccc(CN(Cc2cccn2-c2nnc(N3CCCC3=O)s2)C(=O)Nc2ccccc2Cl)cc1`, the survival was 104%.

On to `Cc1ccccc1CNC(=O)c1ccc2nc(SCc3ccc(F)cc3)n(C)c2c1`, for which the survival is 60%.

`Cc1cc2nc(-c3ccc(NC(=O)c4ccc(OCC(C)C)cc4)cc3)oc2cc1C`: the survival is 78%.

With `Clc1ccc(NC2CCCCC2)nn1`, the survival was 66% (active).

Take `CCOC(=O)c1c(C)[nH]c(CCC(=O)NCc2ccc(N(C)C)cc2)c1C`: the survival was 83%.

In the case of `CCc1nn2c(-c3ccccc3OC)ccnc2c1-c1ccc(F)cc1`, the survival is 2% (active).

Regarding `Cc1ccc2c(c1)nc(SCC(O)c1ccc(Br)cc1)n2C` (centres undefined), the survival was 70%.

On to `COc1ccc(-n2c(C)nnc2SCc2nc(-c3ccc(OC)c(OC)c3)no2)cc1`, for which the survival is 71%.

Take `Cc1ccc2c(=O)cc(C(=O)Nc3sc4c(c3C(=O)NCc3ccco3)CCCC4)oc2c1C`: the survival is 80%.

With `COc1cc(/C=C(\C#N)c2nc3ccccc3[nH]2)ccc1OCc1ccccc1F`, the survival is 50%.

In the case of `COC(=O)c1scc(-c2ccc(C)cc2)c1S(=O)(=O)N1CCN(c2ccccc2F)CC1`, the survival was 118%.

As to `Cc1cccc(NC(=O)c2cc(S(=O)(=O)N3CCCCCC3)cn2C)c1C`, the survival is 67%.

In the case of `Cc1ccc(Nc2nc3ccccc3c3nnc(C)n23)c(C)c1`, the survival is 70%.

For `CCOc1ccc(NC(=O)Cn2c(=O)n(CCCCC(=O)NCc3ccc4c(c3)OCO4)c(=O)c3ccccc32)cc1`, the survival is 85%.

Regarding `COc1ccc(-c2cc(C(F)(F)F)n3nc(C(=O)Nc4ccccc4SC)cc3n2)cc1OC`, the survival is 148%.

On to `CCOc1cc(Cl)c(S(=O)(=O)n2ccnc2)cc1Cl`, for which the survival was 73%.

Consider `Cn1c(C(=O)NCc2cccc(F)c2)cc2cc(S(=O)(=O)N3CCCCC3)ccc21`, for which the survival was 81%.

Regarding `O=C(c1ccc2c(c1)C(=O)N(CCCO)C2=O)c1ccc2c(c1)C(=O)N(CCCO)C2=O`, the survival is 70%.

On to `Cc1ccc(CNC(=O)c2ccccc2NC(=O)c2nsc3ccccc23)cc1`, for which the survival is 60%.

Source of the values: PubChem BioAssay AID463173 (ICCB-Longwood Screening Facility, Harvard Medical School, 2010).
